# AGP1-GFP MLPCN: modulators of TOR pathway AGP1-GFP in S. cerevisiae | GFP response vs DMSO, % at 10 µM | S. cerevisiae AGP1-GFP multiplex flow cytometry, 3 h; GFP as percent of DMSO wells | 320,000 tested, 0.02% active;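 active = GFP response relative to DMSO above a set limit, near screen average plus 3 SD, cut at about 150% in these data; inconclusive = fewer than 70 cells counted for the yeast strain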;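 note: median GFP channel fluorescence of the gated AGP1 strain per well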
# LAP4-GFP MLPCN: modulators of TOR pathway LAP4-GFP in S. cerevisiae. S. cerevisiae LAP4-GFP multiplex, flow cytometry GFP, 3 h; median GFP as percent of DMSO wells. GFP response vs DMSO, % at 10 µM. 320,000 tested, 0.34% active;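 active = GFP response vs DMSO above a set limit, about the screen mean plus 3 SD, cut at about 150% in these data; inconclusive = under 70 cell events counted for the yeast strain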
# CIT2 TOR yeast: yeast TOR pathway CIT2-GFP modulation; 320,000 tested, 0.065% active; S. cerevisiae CIT2-GFP strain, flow cytometry, 3 h; 100 means same as DMSO wells; AID 2029; GFP response vs DMSO, % at 10 µM;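 active = GFP response relative to DMSO above a set limit, near the screen mean plus 3 SD, cut at about 150% in these data; inconclusive = Fewer than 70 cells measured for a yeast strain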;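 note: ratio of well median GFP fluorescence to mean of DMSO wells on the plate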
# RPL19A-GFP yeast: alters RPL19A-GFP fluorescence in TOR pathway yeast screen | S. cerevisiae RPL19A-GFP strain, flow cytometry, 3 h; active compounds read low | percent response vs DMSO, % at 10 µM | 330,000 tested, 0.3% active | AID 2025;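 active = percent response vs DMSO below 50%; inconclusive = fewer than 70 events counted for the yeast strain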;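 note: median channel GFP fluorescence of the barcoded RPL19A-GFP strain; ratio of sample median GFP to plate DMSO average so 100% = DMSO; lower means less RPL19A-GFP as with rapamycin TOR inhibition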
# Pemphigus Ab inh: inhibitors of pemphigus antibody binding to human desmoglein-3 | P32926 | DSG3-coupled beads, scFv-anti-DSG3-GFP binding, flow cytometry; active compounds read low | binding (percent of control), % at 10 µM | 310,000 tested, 0.48% active | AID 588358;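 active = binding more than 3 SD below its plate's average and above zero; inconclusive = below that plate limit but binding exactly zero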;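 note: hits lower antibody fragment binding to DSG3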
# MEP2 TOR yeast: alters MEP2-GFP fluorescence in TOR pathway yeast screen; S. cerevisiae MEP2-GFP strain, flow cytometry GFP, 3 h; 100% = DMSO control level; GFP response vs DMSO, % at 10 µM; 330,000 tested, 0.51% active; AID 2016;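 active = GFP response versus DMSO above a set limit, roughly screen mean plus 3 SD, cut at about 180% in these data; inconclusive = fewer than 70 cells counted for a yeast strain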;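 note: median GFP fluorescence of the barcode-gated MEP2-GFP cells per well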
# The depositor's hits bear a star; ? = inconclusive; · = no result shown; [ ] = remark or other dose. A selection: hits, their analogues and other compounds. The true share with any hit is near 1.2%.
SMILES,AGP1-GFP MLPCN,LAP4-GFP MLPCN,CIT2 TOR yeast,RPL19A-GFP yeast,Pemphigus Ab inh,MEP2 TOR yeast
COc1ccc(/C=N/n2c(=O)[nH]c3c([nH]c4ccc(C)cc43)c2=O)cc1CN1CCOCC1,·,·,·,·,100,·
COCC(=O)Nc1ccc2c(c1)OCC(=O)N2Cc1ccc(C)cc1,100,102,104,103,108,107
COc1ccc(CC(=O)NCc2ccccc2F)cc1S(=O)(=O)N1CCOCC1,·,·,·,·,109,·
CCN(CC)c1ccc(NC(=O)CCCCC(=O)Nc2ccc(N(CC)CC)cc2)cc1,109,107,106,97,88*,103
CSc1nc(N(C)CCO)c2sc3nc(-c4ccco4)c4c(c3c2n1)CCC4,95,98,95,94,102,97
COc1ccc(-c2cn3c(C)c(C(=O)NC(C)C)sc3n2)cc1,108,103,100,109,47*,99
CNc1sc(C(=O)c2ccc(F)cc2)c(N)c1-c1nc2ccccc2s1,42,153*[may fluoresce violet],?,96,94,97
COc1ccccc1C(=O)N1CCN(C(=O)c2oc3c(C)c(C)ccc3c2C)CC1,·,·,·,·,102,·
CCCCNC(=O)C1CC(=O)N(CCc2ccccc2)C1 (configuration not stated),105,106,103,98,94,99
CCN(CCn1cccn1)C(=O)c1cccc(OC2CCN(S(C)(=O)=O)CC2)c1,104,89,99,?,102,?
CCCCC(=O)Nc1nnc(CCOC)s1,98,93,99,105,88,108
COc1ccc(C2C3=C(CCCC3=O)N(CC(=O)O)C3=C2C(=O)CCC3)cc1Cl,148,126,130,46*,105,502*
O=C(NCC(c1ccc(F)cc1)N1CCOCC1)c1cc(F)c(F)c(F)c1F (configuration not stated),78,77,171*,105,97,155
CCCn1c(SC(C)C(=O)NC2CCCC(C)C2C)n[nH]c1=O (configuration not stated),·,·,·,·,79*,·
Cc1cc(C)n2nc(CC(=O)NC3CCCCCC3)nc2n1,103,103,111,100,103,104
CC(=O)c1cc2c(cc1NC(=O)c1ccc(Cl)cc1)OCCO2,97,88,106,105,31*,112
O=[N+]([O-])c1ccc(O)c(NC(=S)Nc2ccccc2)c1,22,78,?,90,·,313*[may fluoresce violet]
COc1cc(NC(=O)c2c(-c3ccccc3Cl)noc2C)c2ncccc2c1,?,62,?,18*[may fluoresce violet],101,160
O=C(O)c1ccc(N2C(=O)c3cccc4c(C(=O)O)ccc(c34)C2=O)cc1,95,87,·,86,·,102
CC1=C/C(=C/N(C)C)C(=O)O1,?,130,?,19*[may fluoresce violet],103,?
CCOC(=O)N/C(N)=N/c1nc2ccccc2s1,89,168*,86,89,102,108
O=C(COC(=O)C1=COCCO1)Nc1ccc([N+](=O)[O-])cc1C(F)(F)F,99,99,90,98,96,99
Cc1cnc(NC(=O)CSc2nnc(COc3ccccc3)o2)s1,105,102,96,93,·,97
Cn1c(N)c(C(=O)COC(=O)CNS(=O)(=O)c2ccc(Cl)c(Cl)c2)c(=O)n(C)c1=O,105,101,106,103,108,99
Cc1cccc(S(=O)(=O)c2c(N)n(/N=C/c3ccccc3)c3nc4ccccc4nc23)c1,100,99,108,98,89*,98
C=CCSc1nnc2nc3c(nn12)c1cc(C)ccc1n3CC=C,106,109,97,104,-30*,106
